Compound activity deposited in PubChem BioAssay by National Center for Advancing Translational Sciences (NCATS).
L3MBTL1 block = qHTS Assay for the Inhibitors of L3MBTL1; AlphaScreen L3MBTL1–H3K9me1 peptide binding; Potency, µM (highest dose often 57.1 µM), without a hit: at the highest dose activity, negative = inhibition, hits mostly inhibitors; 230,000 compounds, 0.66% hits; also: % is scaled to controls: 0 for no effect and ±100 for the full control effect; nearly all actives have a fitted effect of over 60% in size
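First, the protein-peptide complex forms for 30 min at room temperature (L3MBTL1 50 nM, biotinylated H3K9me1 peptide 75 nM). Next, compounds are pin-transferred and incubated 30 min. Finally, AlphaScreen beads are added and read after 30 min.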
JMJD2A Tudor = qHTS Assay for Inhibitors of JMJD2A-Tudor Domain; AID 504339, 2011; AlphaScreen JMJD2A-Tudor / H3K4me3 peptide binding; 390,000 compounds, 4.4% hits; Potency, µM (series often up to 114 µM), without a hit: at the highest dose activity change, negative = inhibition, most hits filed as inhibitors; also: % is scaled to controls: 0 for no effect and ±100 for the full control effect; nearly all actives have a fitted effect of over 50% in size
BAZ2B inh = qHTS Assay for Inhibitors of BAZ2B; Bromodomain adjacent to zinc finger domain protein 2B (Homo sapiens), Q9UIF8; AlphaScreen BAZ2B-H3K14Ac peptide displacement; Potency, µM (highest dose often 114 µM), without a hit: top-dose activity change, negative = inhibition, hits mostly inhibitors; 360,000 compounds, 4.4% hits; AID 504333, 2011; also: % is scaled to controls: 0 for no effect and ±100 for the full control effect; nearly all actives have a fitted effect of over 60% in size
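AlphaScreen displacement of biotin-H3(5-23)K14Ac peptide (50 nM final) from BAZ2B (50 nM final) in PBS pH 7.4, 0.01% Tween-20; complex preformed 30 min RT, then compounds (top 110 uM) 30 min RT, beads 20 min dark.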
G9a block = qHTS Assay for Inhibitors of Histone Lysine Methyltransferase G9a; Histone-lysine N-methyltransferase EHMT2 (Homo sapiens), Q96KQ7; G9a H3K9 monomethylation, AlphaScreen, 2 h; Potency, µM (highest dose often 102 µM), inactives show at the highest dose activity, negative = inhibition, actives largely listed as inhibitors; 350,000 compounds, 8.8% hits; AID 504332, 2011; also: % is scaled to controls: 0 for no effect and ±100 for the full control effect; nearly all actives have a fitted effect of over 75% in size
Target sequence (Q96KQ7 913-1193 limits assumed): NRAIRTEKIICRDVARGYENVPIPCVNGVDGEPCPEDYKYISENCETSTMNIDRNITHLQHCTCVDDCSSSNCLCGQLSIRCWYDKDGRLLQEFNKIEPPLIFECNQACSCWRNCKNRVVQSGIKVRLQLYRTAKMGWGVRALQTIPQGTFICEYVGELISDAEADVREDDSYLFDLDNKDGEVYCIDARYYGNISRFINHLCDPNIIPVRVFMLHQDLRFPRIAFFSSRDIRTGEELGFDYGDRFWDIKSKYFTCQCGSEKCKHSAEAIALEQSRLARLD
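Step 1: enzyme (final 20 nM) with compound, 15 min RT. Step 2: substrate peptide 500 nM and SAM 20 uM, 2 h RT. Step 3: anti-H3K9me1 antibody and AlphaScreen beads, 10 min, then plate read.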
Sfp inh = qHTS Assay for Inhibitors of Bacillus subtilis Sfp phosphopantetheinyl transferase (PPTase); AID 1490, 2009; 310,000 compounds, 3.5% hits; Potency, µM, for inactives: largest response in the series, negative = inhibition, hits mostly inhibitors; Biochemical Sfp PPTase activity, qHTS;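 also: the enzyme is Sfp with the accession as filed and its product quenches rhodamine fluorescence; 0% = enzyme reaction without inhibitor and -100% = no enzyme wells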
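Sfp 15 nM + cpd, 15 min RT; start w/ rhodamine-CoA 5 uM, BHQ-2-YbbR 12.5 uM (final); 50 mM Hepes pH 7.6, 10 mM MgCl2, 0.01% NP-40, 0.01% BSA; read 525/598 nm at 0 and 30 min.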
HP1b binding inh = HTS for Inhibitors of HP1-beta Chromodomain Interactions with Methylated Histone Tails; 390,000 compounds, 0.56% hits; Potency, µM (top dose mostly 114 µM), without a hit: at the highest dose activity change, negative = inhibition, usual class: inhibitors; Chromobox protein homolog 1 (Homo sapiens), P83916; AlphaScreen HP1-beta / biotin-H3K9me3 peptide binding; also: nearly all actives have a fitted effect of over 70% in size
Target sequence (P83916 whole entry, looked up): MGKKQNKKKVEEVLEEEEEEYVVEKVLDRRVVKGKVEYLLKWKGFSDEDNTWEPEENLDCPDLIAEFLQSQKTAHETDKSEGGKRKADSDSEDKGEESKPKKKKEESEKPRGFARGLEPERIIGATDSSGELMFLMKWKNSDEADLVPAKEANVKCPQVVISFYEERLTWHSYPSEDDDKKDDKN
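Compound inhibition of the preformed complex between 50 nM HP1-beta and 50 nM biotinylated H3K9me3 peptide was read by AlphaScreen. Buffer was PBS pH 7.4 with 0.01% Tween-20. Incubations ran 30 min at room temperature, with 10 ug/mL donor/acceptor beads.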
* hit, by the source's call; ? = inconclusive; . = no result given; [ ] = remark or other dose. Sampled rows, rich in hits. Any-hit rate of the full collection: about 12%. Calls follow the shape of the dose curve; as a rule, active = well fitted curve in the direction sought with a large enough effect; inconclusive = small, poorly fitted or top-dose-only effect, or another doubt; inactive = no such curve, though single readings can be large; an effect the other way counts as inactive or inconclusive. Potency is read from the fitted curve at half-maximal effect.

SMILES | L3MBTL1 block | JMJD2A Tudor | BAZ2B inh | G9a block | Sfp inh | HP1b binding inh
CCn1cc(C(=O)O)c(=O)c2cnc(N3CCN(C(=S)Nc4ccc(F)cc4)CC3)nc21 | -7% | -5% | -3% | 26% | -13% | 33%
COc1cccc(N2CC(C(=O)Nc3nnc(SCC(=O)Nc4ccc(NC(C)=O)cc4)s3)CC2=O)c1 (stereo unspecified) | . | -9% | -14% | 18% | -14% | 28%
O=C(O)C(Cc1cc(I)c(O)c(I)c1)c1ccccc1 (stereo unspecified) | . | . | . | ? | -10% | .
COc1ccc(CCn2c(-c3ccc(Cl)cc3)n[nH]c2=S)cc1OC | -17% | -21% | ? | 2.2µM* | ? | 36%
CC(=O)Nc1cccc(O)c1 | 6% | -10% | 7% | -2%[0.501 µM] | 14% | 66%
Cc1cccc(C(=O)Nc2ccc3nc(SCC(=O)N4CCCC4)sc3c2)c1 | . | -13% | -7% | -4%[59 µM] | . | 30%
COC(=O)CSc1nnc(-c2ccco2)n1Cc1ccco1 | -8% | -5% | . | ? | 22µM* | 30%
N=C(N)S/C=C\C(=O)O | . | . | . | 25µM* | 7.9µM* | .
CC1CCCN(c2nc3c(-c4ccc(Cl)cc4)nnn3c3ccccc23)C1 (stereo unspecified) | . | 0% | 8% | 7%[59 µM] | . | 58%
C/C(=N\Nc1ccc(F)cc1)c1ccncc1 | -8% | -21% | ? | ? | -12% | 9%
CC(C(=O)N(C)C1CCS(=O)(=O)C1)N1C(=O)/C(=C/c2ccco2)SC1=S (stereo unspecified) | . | 50µM* | 56µM* | 45µM* | -26% | ?
CCc1nc2nc(C)cc(Nc3cc(C)ccc3C)n2n1 | . | -4% | -13% | -3%[59 µM] | . | 42%
CCOc1cc(/C=C2\C(=N)N3N=C(C)SC3=NC2=O)ccc1OCCOc1cccc(OC)c1 | 8% | 3% | -27% | 11% | -2% | 40%
Cc1cc(C(F)(F)F)c2c(N)c(C(=O)Nc3c(Cl)cccc3Cl)sc2n1 | . | 52% | 48% | 32%[59 µM] | . | 101%
O=C1CC(SC2=NCCS2)C(=O)N1c1ccc(Cl)cc1 (stereo unspecified) | 2% | 5% | 9% | -17%[59 µM] | 4% | 43%
C/C(CCN1CCc2nc(-c3ccccc3)c(-c3ccccc3)cc2C1)=N\O[C@H](C)c1cn([C@H](CO)Cc2ccccc2)nn1 | -12% | . | -34% | 50µM* | 4% | .
Cc1nc2c(C)cccn2c1/C(O)=C1\C(=O)C(=O)N(CCN2CCOCC2)C1c1ccncc1 (stereo unspecified) | -2% | 5.6µM* | 79µM* | -51%[12.7 µM] | 8% | ?
Cc1cc(C(=O)OCC(=O)Nc2cc(S(=O)(=O)N(C)C)ccc2C)c2ccccc2n1 | 0% | -15% | -22% | 8% | 7% | 4%
O=C(c1cc(F)cc(F)c1)N1CCC(c2nc(-c3ccc(S(=O)(=O)N4CCCC4)cc3)no2)CC1 | . | -18% | -1% | -26%[59 µM] | . | 24%
CCSc1ncc(Cl)c(C(=O)Nc2ccc(S(=O)(=O)Nc3ncccn3)cc2)n1 | . | -13% | -1% | -14% | 6% | 39%
